# TDP43 rescue: inhibitors of TDP-43 toxicity in yeast | actives 1.8% (n = 410,000) | Potency, µM (series often up to 46.1 µM), for inactives: top-dose growth rescue (activation), hits mostly activators | TDP-43 expressing yeast growth rescue, BacTiter-Glo, 24 h; also: % of control where 0% means no effect; nearly all actives have a fitted effect of over 50% in size
#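 Yeast expressing TDP-43 (pregrown in raffinose, seeded at OD600=0.02 in galactose medium) exposed to compounds 24 hr at 30 deg C. Growth read by BacTiter-Glo luminescence; rescue of toxicity appears as increased signal.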
# Abeta yeast res: compounds reversing amyloid beta toxicity in yeast. yeast expressing A-beta42, growth rescue, OD600, 48 h; response scale: 0% DMSO, 100% iron-clioquinol control. Potency, µM (top dose mostly 46.1 µM), actives largely listed as activators. actives 0.063% (n = 410,000); also: nearly all actives have a fitted effect of over 55% in size
#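 Yeast growth medium received pinned compounds, then yeast cells expressing toxic A-beta were added; plates incubated at 30 C for 48 hr. Growth read as absorbance at 600 nm, normalized to DMSO and equimolar FeCl3 plus clioquinol controls.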
# FUS suppressor: suppressors of FUS proteinopathy in yeast; S. cerevisiae FUS-expressing, growth rescue, OD600, 24 h; Potency, µM (highest dose often 76.6 µM), most hits filed as activators; actives 0.24% (n = 390,000);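 also: plate controls were DMSO vehicle for no effect and reference control for full effect; nearly all actives have a fitted effect of over 55% in size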
#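 Yeast expressing FUS under galactose induction, OD 0.005 in 2% galactose medium; compounds in a dilution series, 24 h at 30C. Growth rescue by absorbance at 600 nm; CP55940 positive control, DMSO negative.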
# Mm-Cpn inhibitor: M. maripaludis TRiC chaperonin inhibition; purified Mm-Cpn ATPase, ADP Transcreener TR-FRET; Potency, µM (series often up to 76.9 µM), for inactives: at the highest dose activity, negative = inhibition, hits mostly inhibitors; actives 0.031% (n = 330,000); also: % is scaled to controls: 0 for no effect and ±100 for the full control effect; nearly all actives have a fitted effect of over 80% in size
#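 Compound-treated chaperonin, 25 nM final, turns over 10 uM ATP at 37°C for 30 min following a 10 min preincubation; ADP generated competes with ADP-d2 for Eu-cryptate antibody, lowering FRET.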
# ClpP mod: qHTS Assay for Activators of ClpP | actives 1.9% (n = 340,000) | purified B. subtilis ClpP, FRET peptide cleavage, 20 min | AID 651965, 2013 | Potency, µM (highest dose often 57.5 µM), without a hit: top-dose activity change, negative = active | ATP-dependent Clp protease proteolytic subunit (Bacillus subtilis (strain 168)), P80244; active = well fitted falling curve with a large enough effect; inconclusive = small, poorly fitted or top-dose-only effect; inactive = no such curve, though single readings can be large or run the other way; also: the source files actives as falling curves though it sought activators and does not explain the sign; nearly all actives have a fitted effect of over 65% in size
# Target sequence (P80244 whole entry, looked up): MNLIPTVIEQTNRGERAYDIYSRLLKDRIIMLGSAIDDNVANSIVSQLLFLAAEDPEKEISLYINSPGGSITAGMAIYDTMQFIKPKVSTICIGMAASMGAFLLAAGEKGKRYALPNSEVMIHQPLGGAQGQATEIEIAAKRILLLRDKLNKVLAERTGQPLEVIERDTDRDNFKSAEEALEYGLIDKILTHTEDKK
#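 FRET quenching reversal measured ClpP activation: 10 microg/mL B. subtilis ClpP at pH 8 with the FRET-FV decapeptide, read at 430 nm after 320 nm excitation. The 20-min minus 0-min signal was scaled between DMSO/no-enzyme wells and ADEP (5.8 microM final).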
# aSyn yeast inh: rescues yeast growth from alpha-synuclein toxicity. Yeast expressing alpha-synuclein, growth rescue, BacTiter-Glo, 24 h. Potency, µM (highest dose often 46.1 µM), inactives show at the highest dose growth rescue (activation), actives largely listed as activators. actives 0.14% (n = 370,000); also: % of control where 0% means no effect; nearly all actives have a fitted effect of over 65% in size
#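 Galactose-induced alpha-syn yeast (OD600=0.02, raffinose-pregrown) + pinned cpd, 24 hr, 30 deg C; growth by BacTiter-Glo luminescence. Growth restoration scores as activation.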
# * hit, by the source's call; i = inactive; ? = inconclusive; · = no result shown; ! = a repeat was not active; [ ] = remark or other dose. Only some compounds are listed: those with a hit (about 3.6% of all), similar ones and a draw of the others. Unless noted, calls follow the shape of the dose curve; as a rule, active = well fitted curve in the direction sought with a large enough effect; inconclusive = small, poorly fitted or top-dose-only effect, or another doubt; inactive = no such curve, though single readings can be large; an effect the other way counts as inactive or inconclusive. Potency is read from the fitted curve at half-maximal effect.
SMILES,TDP43 rescue,Abeta yeast res,FUS suppressor,Mm-Cpn inhibitor,ClpP mod,aSyn yeast inh
NS(=O)(=O)c1ccc(CCNC(=O)c2ccc3nc(Cc4ccccc4)oc3c2)cc1,14.2%,i,i,·,-6.4%,·
CC1(C(=O)NS(=O)(=O)c2ccccc2)CCN1C(=O)C1(c2ccc(Cl)cc2)CCC1 (stereo not given),0.0%,i,i,·,-1.4%,7.9%
CC(C)CC(=O)Nc1nnc(CCc2ccccc2)s1,17.6%,i,i,0.5%,1.9%,-0.9%
CCOc1ccc(CNC(=O)C2CCN(C(=O)N3CC(CC)Oc4ccc(C)cc43)CC2)cc1OC (stereo not given),-0.5%,i,?,·,0.3%,·
Cc1ccc(N2CCN(C(=O)c3ccccc3Br)CC2)c(C)c1,15.8µM*,i[9.22 µM],i,0.3%,-2.5%,6.0%
O=C(Nc1nc2ncccn2c1-c1ccc(C(F)(F)F)cc1)C1CC1,·,·,i,·,·,·
COC(=O)[C@]12C[C@H](CC(=O)NCCc3ccccc3OC)C(=O)N(Cc3cccc4ccccc34)C1=C[C@H](C(C)(C)C)O[C@@H]2C,·,·,14.1µM*,·,·,·
Cc1ccc(S(=O)(=O)N2CCN(c3ncnc4sccc34)CC2)cc1C,11.2µM*,i,i,-1.8%,1.2%,6.8%
CSc1cccc(Nc2cc(C(=O)NCCCN(C)c3ccccc3)c3ccccc3n2)c1,4.7%,i,i,·,?,·
CCS(=O)(=O)N1CC(=O)N(c2cccc(Cl)c2C)C(C)(C(=O)NC2CCCCC2)C1 (stereo not given),9.2%,i,i,·,-1.6%,·
CC(SCc1ccccc1)C(=O)Nc1ccccc1-c1ccccc1 (stereo not given),-24.7%,i,17.8µM*,-3.6%,1.0%,-0.9%
Cn1c(SCc2nc(-c3ccc(Cl)cc3)no2)nnc1-c1ccco1,12.6µM*,i,i,-1.1%,-1.0%,5.2%
CCc1ccc2oc(-c3cc(NC(=O)COc4ccc(C)cc4)ccc3O)nc2c1,·,·,·,·,-0.5%,-6.3%
O=C(c1ccccc1)N1CCN=C1SCc1ccc([N+](=O)[O-])cc1,10µM*,i,i,2.4%,-0.6%,2.1%
S=C(NCCCc1ccccc1)Nc1ccc(Cl)cc1,12.1%,i,·,-0.5%,-1.4%,-66.9%
Cc1cc(-c2ccc(C)c(S(=O)(=O)Nc3ccccn3)c2)on1,10.6%,i,i,·,28.2µM*,·
COc1ccc([C@H]2CC(=O)C=C(c3ccc4[nH]ccc4c3)C2)cc1OC,22.4µM*,i,?,-2.0%,-1.3%,1.9%
N=c1n(CCCOc2ccc(F)cc2)c2ccccc2n1CC(N)=O,-6.0%,i,i,1.4%,·,6.3%
CCCCC1C(C#N)=C(C)NC2=C1C(=O)CC(C)(C)C2 (stereo not given),-7.0%,i,i,-2.6%,12.6µM*,-8.5%
COC(=O)c1ccccc1-c1ccc(/C=N/NC(N)=O)o1,-7.3%,i,i,-1.2%,-0.5%,0.7%
CCC1(C)Cc2c(c(=O)n(-c3ccccc3)c3ncnc(N)c23)CO1 (stereo not given),0.6%,i,i,-7.1%,15.8µM*,-0.9%
O=[N+]([O-])c1ccc(/C=[N+](\[O-])CCO)o1,11.2µM*,i,i,-14.6%,-0.2%,22.5%
CN(CC(=O)Nc1ccccc1C(F)(F)F)C(=O)c1ccc(-c2ccc(Cl)cc2)o1,18.2%,i,i,-6.0%,-2.3%,1.0%
CC(=O)C1(O)Cc2c(O)c3c(c(O)c2C(OC2CC(N)C(O)C(C)O2)C1)C(=O)c1c(O)cccc1C3=O (stereo not given),·,·,·,·,-2.0%,16.1%
CCOC(=O)c1ccccc1NC(=O)COC(=O)CSCC(=O)Nc1cc(C)on1,-2.7%,i,i,1.0%,-0.2%,-2.0%
SMILES,TDP43 rescue,Abeta yeast res,FUS suppressor,Mm-Cpn inhibitor,ClpP mod,aSyn yeast inh
CCOc1ccc(-n2c(=O)c3c(C)c(C)sc3n(CC(=O)N3CCC(C)CC3)c2=O)cc1,19.3%,i,i,·,-0.1%,·
CCc1ccc(S(=O)(=O)NCCc2csc(-c3cccnc3)n2)s1,12.6µM*,?,i,-22.0%,-11.4%,-25.7%
Cc1cccc(C(=O)Nc2ccc(C(=O)OCc3cc(=O)n4c(C)csc4n3)cc2)c1,15.0%,i,i,·,-2.7%,·
COc1ccccc1N1CCN(C(=O)c2cc(-c3ccc(C)cc3)on2)CC1,?,i,i,-0.9%,-0.2%,-13.5%
O=C(CSc1nncc2ccccc12)N1CCOCC1,-16.1%,i,i,-0.9%,-0.3%,3.7%
CC(Sc1nnnn1C)C(=O)Nc1ccc(Oc2ccccc2)cc1 (stereo not given),15.8µM*,i,i,-1.9%,-3.1%,0.5%
CC(C)Nc1nc(-c2ccccc2CO)c2sccc2n1,?,i,i,·,4.1%,-20.8%
CC(=O)OC[C@@H]1CN(Cc2cccc(C(F)(F)F)c2)C[C@H](n2cnc3c(NCc4ccco4)ncnc32)O1,11.2µM*,i,?,·,6.1%,3.2%
Cc1ccc2c(c1)-c1ccccc1S(=O)(=O)N2,?,i,·,0.7%,28.2µM*,12.6µM*
CC1CCCN(c2ncnc3c2cnn3-c2ccc(Cl)cc2)C1 (stereo not given),14.1µM*,i,i,0.5%,-16.1%,-1.0%
Cc1cccc(C(=O)n2nc(C)c(S(=O)(=O)N3CCOCC3)c2C)c1,-15.6%,i,i,·,0.5%,·
O=c1c2c(C(F)(F)F)cc(C(F)(F)F)nc2[nH]n1-c1ccccc1,-22.9%,i,i,-6.2%,0.5%,-14.5%
Oc1c(C(Nc2ccccn2)c2ccccc2)ccc2cccnc12 (stereo not given),·,·,·,·,2.6%,?
CC(C)CCN1C(=O)c2ccc(C(=O)OCC(=O)N(C)C3CCS(=O)(=O)C3)cc2C1=O (stereo not given),2.6%,i,i,1.2%,·,-0.1%
C=CCOc1c(CNc2cccc(C(=O)O)c2)cccc1OC,4.8%,i,i,0.3%,25.1µM*,19.3%
O=C(CSc1ccc(-c2ccc(F)cc2)nn1)N1CCCCC1,-26.6%,i,i,0.2%,-2.0%,-3.3%
Nc1ccc(-c2nc3ccccc3[nH]2)cc1,13.8%,i,i,-7.1%,5.0%,-14.5%
COc1ccc(-c2nc(C#N)c(NCc3ccccc3Cl)o2)cc1,-6.1%,i,i,·,35.5µM*,0.3%
O=C(NCc1cccs1)c1cccc2c(-c3cccnc3)coc12,17.8µM*,i,i,·,-11.7%,2.6%
CCCCN(C)Cc1cc(=O)oc2cc3c(cc12)CCCC3,-14.2%,i,i,-4.7%,14.1µM*,-4.5%
CC(CC(=O)Nc1ccncc1)c1ccccc1 (stereo not given),6.5%,i,i,-0.6%,-2.8%,-1.7%

# High-throughput results as filed in PubChem BioAssay.
